This is part of a sample that, as a whole, favours compounds with a hit. Of some 83,000 tested, about 20% had one in any assay.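 Interpretation: 100, growth as untreated; towards 0, rising growth inhibition; 0, no net growth; 0 to -100, cell death. Compounds scoring below 10 were considered active.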 Values without a mark were called inactive. The source made the active and inactive calls.
How the values were obtained:
Test in all cases: NCI-60 one-dose screen, 48 h (100 = growth as untreated, 0 = no growth, -100 = all killed)
[1] = system: NCI-H460 lung; conditions: 10 µM unless noted
[2] = system: K-562 leukemia; conditions: 10 µM unless noted
[3] = system: MALME-3M melanoma; conditions: 10 µM unless noted
[4] = system: RXF 393 renal; conditions: 10 µM unless noted
[5] = system: SF-295 CNS; conditions: 10 µM unless noted
[6] = system: UACC-257 melanoma; conditions: 10 µM unless noted
[7] = system: SNB-75 CNS; conditions: 10 µM unless noted
[8] = system: U251 CNS; conditions: 10 µM unless noted
[9] = system: SK-MEL-5 melanoma; conditions: 10 µM unless noted
[10] = system: SK-MEL-2 melanoma; conditions: 10 µM unless noted
[11] = system: SN12C renal; conditions: 10 µM unless noted
[12] = system: UO-31 renal; conditions: 10 µM unless noted
[13] = system: HL-60(TB) leukemia; conditions: 10 µM unless noted
[14] = system: MOLT-4 leukemia; conditions: 10 µM
[15] = system: RPMI-8226 leukemia; conditions: 10 µM unless noted
[16] = system: IGROV1 ovarian; conditions: 10 µM
[17] = system: BT-549 breast; conditions: 10 µM
[18] = system: HCT-116 colon; conditions: 10 µM unless noted
[19] = system: HCC-2998 colon; conditions: 10 µM unless noted
[20] = system: SR leukemia; conditions: 10 µM

Structure (SMILES) | growth [1] | growth [2] | growth [3] | growth [4] | growth [5] | growth [6] | growth [7] | growth [8] | growth [9] | growth [10] | growth [11] | growth [12] | growth [13] | growth [14] | growth [15] | growth [16] | growth [17] | growth [18] | growth [19] | growth [20]
COc1ccccc1N1CCN(CCc2c[nH]c3cc4c(cc23)OCO4)CC1 | 51.6% | 76.3% | 92% | 75.8% | 41% | 56.7% | 91.6% | 85.4% | 74.8% | 57.6% | 68.4% | 33.2% | 64.8% | 84.7% | 47.1% | -33.9% (active) | 84.2% | 42.5% | 92.6% | 
NC(=O)OCC(CO)(c1ccccc1)c1ccccc1 | 107% | 108% | 84.6% | 99.6% | 93.5% | 105% | 89.2% |  | 96.4% | 110% | 98.4% | 80.1% | 114% | 98.7% | 98.4% | 103% | 107% | 92.1% | 107% | 96.5%
CN1CCN(C(=O)COc2ccc(/C=C3\CC4C5CC=C6CC(Cl)CCC6(C)C5CCC4(C)C3=O)cc2)CC1 (stereo not drawn) | 17.2% | 18.3% | 73.8% | 79% | 82.8% | 38.8% | 86.8% | 34.1% | 80.4% | 89.8% | 79.7% | 99.9% | 38.3% | 59.3% | 53.5% | 86.6% | 87.3% | 34.6% | 90.6% | 0.223% (active)
N#Cc1ncc(/N=C/c2ccc(N(CCCl)CCCl)cc2)s1 | 22.7% | 37.6% |  | 84.7% | 58.4% | 82.4% | 61.6% | 80.5% | 88.4% | 57% | 55.9% | 34.8% | 39.3% | 42.7% |  | 90% | 66% | 71.6% | 96.8% | 12.7%
O=C(O)CNC(=O)c1ccccc1 | 103% |  | 133% | 102% | 104% | 92.4% | 93.7% |  | 98.9% | 97.2% | 107% | 95.8% |  |  | 92.2% | 105% | 97.5% | 98.2% | 98.9% | 
CC[C@@]1(C2O[C@@H](C3O[C@@](O)(CC)[C@H](C)C[C@@H]3C)C[C@@H]2C)CC[C@H]([C@]2(C)CCC3(C[C@H](O)[C@@H](C)[C@@H]([C@H](C)[C@@H](OC)[C@H](C)C(=O)O)O3)O2)O1 (stereo partly drawn) |  |  |  |  |  | 20.7% | 16% |  |  |  | 31% |  |  | 30.8% |  | 36.9% | 32.5% |  |  | 
N#CC1c2ccccc2C=CN1C(=O)c1ccc(N(CCCl)CCCl)cc1 (stereo not drawn) | 111% | 65.8% | 85.4% | 89.7% | 90.6% | 81.5% | 79.6% |  | 84% | 104% | 75.5% | 71% | 65.9% | 72.2% | 69.2% | 98.2% | 89.8% | 104% | 101% | 86.6%
CC1(C)CC(=O)CC(C)(C)N1N=O | 114% | 111% | 130% | 136% | 111% | 104% | 78.7% | 118% | 111% |  | 106% | 91.5% | 77.4% | 101% |  | 122% |  | 96.3% | 97.9% | 109%
CC(C)(C)[Si](C)(C)OC1[C@@H](O[Si](C)(C)C(C)(C)C)[C@@H](CNC(=O)NC(=O)CF)O[C@H]1n1cnc2c(NC(=O)Nc3ccccc3)ncnc21 (stereo partly drawn) | 4.01% (active) | 37.7% | 101% | 65.8% | 79.5% |  | 73.8% | 56.6% |  |  | 44.3% | 77.5% | 17.3% | -13.4% (active) | 24.6% | 72.9% | 68.9% | 21.3% | 46.3% | -22.6% (active)
COc1cc(C2CC(=O)Nc3nc(N)[se]c32)c(OC)c2c1OCO2 (stereo not drawn) | 23.9% |  | 102% |  | 6.71% (active) | 116% | 101% | 48% |  | 101% | 97.3% | 86.8% | 84.4% | 117% | 119% | 83.6% | 101% | 65.7% | 121% | 107%
CCN1CC2(CN(CC)C1=S)C(=O)NC(=O)NC2=O | 100% | 87.5% | 103% | 116% | 95.1% | 94.7% | 95.8% | 97.7% | 106% | 99% | 107% | 99.4% | 83.3% | 107% | 100% | 103% | 91.4% | 97.3% | 99.7% | 114%
CN(Cc1cccnc1)N=O | 103% | 104% | 96.6% | 104% | 102% | 95.7% | 85.1% | 97.1% | 103% | 89% | 102% | 84.7% | 97.6% | 102% | 102% | 99.7% |  | 93.1% | 112% | 98.4%
CNC(=O)Oc1cc(C(C)C)ccc1Sc1ccc(C(C)C)cc1OC(=O)NC | 34.9% | 25.6% | 62.7% | 64.3% | 26.9% | 65.5% | 52.1% | 46.2% | 33.1% | 72.4% | 85.3% | 65.7% | 40.4% | 26.8% | 51.2% |  | 94.2% | 66.5% | 104% | 15.8%
OC1(c2ccccc2F)c2ccccc2C2=NCCN21 (stereo not drawn) | 118% | 88.7% | 97.2% | -10.4% (active) | 91.8% | 111% | 104% | 104% | 94.6% | 94.6% | 101% | 84.2% | 83.8% | 97.7% | 107% | 79.4% | 110% | 93.3% | 100% | 90.9%
S=P(N1CCCCCC1)(N1CC1)N1CC1 | 107% | 97% | 90.3% | 124% | 117% | 106% | 98.7% | 106% | 107% | 97.9% | 96.2% | 104% | 84.3% | 33.4% |  | 90.1% | 102% | 99.8% | 93.8% | 82.6%
CC(CC(C#N)(c1ccccc1)c1ccccc1)N1CCOCC1 (stereo not drawn) | 112% | 83.5% | 120% | 112% |  | 106% | 104% | 99.2% | 102% | 101% |  | 74.6% | 86.4% | 82.3% | 103% | 102% | 111% | 106% |  | 84.3%
COC[CH2][Hg][C]#[C][Hg][CH2]COC | 94.4% | 96.7% | 104% | 59.4% |  | 105% | 83% |  |  | 41.9% | 96% | 92.8% | 89.3% | 79.8% |  | 80.2% | 111% | 99.2% | 103% | 8.96% (active)
COc1cccc2c1C(=O)c1c(O)c3c(c(O)c1C2=O)CC(O)(/C(C)=N/NC(=O)CCC(=O)N/N=C(\C)C1(O)Cc2c(O)c4c(c(O)c2C(OC2CC(N)C(O)C(C)O2)C1)C(=O)c1c(OC)cccc1C4=O)CC3OC1CC(N)C(O)C(C)O1 (stereo not drawn) | -44.3% [5 µM] (active) | -60.2% [5 µM] (active) | -99.1% [5 µM] (active) | -56.7% [5 µM] (active) | -32.8% [5 µM] (active) | -17.8% [5 µM] (active) | -53.2% [5 µM] (active) | -27% [5 µM] (active) | -100% [5 µM] (active) | -54.3% [5 µM] (active) | -5.24% [5 µM] (active) | -7.96% [5 µM] (active) | -41.9% [5 µM] (active) |  | -38% [5 µM] (active) |  |  | -31.5% [5 µM] (active) | -94.5% [5 µM] (active) | 

— PubChem BioAssay (NCI)
